Laboratory results from PubChem BioAssay.
Unmarked numbers belong to inactive results. For some of these results: Entries with a potency or affinity are not part of this list. Calls of active or inactive are those of the source. Unless noted, the rule behind the calls is not given here.

Key:
[1] = antimalarial activity against Dd2 strain (AID 2302;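 active = growth inhibition above 50% at the single 2 µM test dose, taken to imply half-maximal potency below 2 µM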;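 note: 0% = DMSO untreated growth and 100% = chloroquine plus artemisinin killed control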); details: P. falciparum Dd2 in RBCs, LDH growth readout, 72 h; at 2 µM; active compounds read high
[2] = human hepatoma cell viability loss – ATP luminescence, cytotoxicity control for P. falciparum antimalarial project, primary screen (AID 2303;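 active = inhibition above 50%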;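 note: 0% = DMSO wells and 100% = digitonin-killed cells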); details: HepG2 viability, 24-48 h, at 10 µM, active compounds read high
[3] = molecular target: L-lactate dehydrogenase (Plasmodium falciparum (isolate CDC / Honduras)) (UniProt Q27743); test: PfLDH activity inhibition – cell lysate, 3D7 strain, counter-screen for P. falciparum growth inhibition project (AID 2304);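 note: 0% = vehicle and 100% = reference inhibitor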; details: P. falciparum 3D7 crude extract, LDH APAD/NBT absorbance; at 2 µM; active compounds read high
[4] = inhibition of 3D7 malaria parasite growth – strain 3D7 (AID 2306);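 note: 0% = DMSO wells and 100% = chloroquine plus artemisinin control wells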; details: P. falciparum 3D7 erythrocytic growth, LDH absorbance, 72 h; at 2 µM; active compounds read high
[5] = molecular target: Calcium-dependent protein kinase 1 (Plasmodium falciparum (isolate 3D7)) (UniProt P62344); test: PfCDPK1 kinase inhibitors, biochemical, TCAMS library (AID 1159585; cut-off not given, nearly all actives have IC50 up to about 0.98 µM;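 note: inhibitors leave more ATP so luminescence rises with inhibition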); details: recombinant PfCDPK1, Kinase-Glo ATP depletion luminescence
[6] = molecular target: Plasmodium falciparum protein kinase 6 (PK6, PF3D7_1337100) (UniProt Q8IDW1); test: PfPK6 kinase inhibitors, biochemical, TCAMS library (AID 1159586); details: recombinant PfPK6, Kinase-Glo ATP depletion luminescence
[7] = molecular target: Protein kinase 7 (PK7), Plasmodium falciparum 3D7 (PF3D7_0213400) (UniProt Q7YTF7); test: inhibition of Plasmodium PK7 catalytic activity – biochemical, TCAMS antimalarial set, Kinase-Glo luminescence (AID 1159587); details: recombinant PfPK7, Kinase-Glo ATP depletion luminescence
[8] = molecular target: Calcium-dependent protein kinase 4 (Plasmodium falciparum (isolate 3D7)) (UniProt Q8IBS5); test: PfCDPK4 kinase inhibitors, biochemical, TCAMS library (AID 1159588; cut-off not given, nearly all actives have IC50 up to about 0.91 µM); details: recombinant PfCDPK4, Kinase-Glo ATP depletion luminescence
Chain of Calcium-dependent protein kinase 4 (Plasmodium falciparum (isolate 3D7)) (Q8IBS5 whole entry, looked up): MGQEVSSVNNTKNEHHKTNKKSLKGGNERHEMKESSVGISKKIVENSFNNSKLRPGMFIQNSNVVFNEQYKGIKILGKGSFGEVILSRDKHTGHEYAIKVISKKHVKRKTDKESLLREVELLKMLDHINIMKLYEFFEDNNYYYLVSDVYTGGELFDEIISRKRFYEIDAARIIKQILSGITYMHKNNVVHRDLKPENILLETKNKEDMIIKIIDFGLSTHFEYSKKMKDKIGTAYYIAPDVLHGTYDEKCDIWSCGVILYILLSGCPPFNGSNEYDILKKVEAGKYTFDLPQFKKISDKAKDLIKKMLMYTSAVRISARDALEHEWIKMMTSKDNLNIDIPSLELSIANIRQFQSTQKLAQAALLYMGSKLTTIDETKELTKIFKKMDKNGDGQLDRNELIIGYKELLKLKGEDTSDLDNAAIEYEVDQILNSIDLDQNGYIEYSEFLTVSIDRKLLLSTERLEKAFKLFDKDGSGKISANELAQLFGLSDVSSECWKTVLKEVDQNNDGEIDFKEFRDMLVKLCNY

Chain of L-lactate dehydrogenase (Plasmodium falciparum (isolate CDC / Honduras)) (Q27743 whole entry, looked up): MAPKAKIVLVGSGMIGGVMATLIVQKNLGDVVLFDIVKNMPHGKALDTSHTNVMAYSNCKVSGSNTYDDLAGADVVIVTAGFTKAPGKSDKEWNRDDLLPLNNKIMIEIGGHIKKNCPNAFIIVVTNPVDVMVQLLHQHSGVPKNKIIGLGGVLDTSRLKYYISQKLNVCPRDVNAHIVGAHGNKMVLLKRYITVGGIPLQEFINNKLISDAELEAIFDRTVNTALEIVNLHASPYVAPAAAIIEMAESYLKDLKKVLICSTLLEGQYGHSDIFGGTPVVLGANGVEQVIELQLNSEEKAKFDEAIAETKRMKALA
Chain of Calcium-dependent protein kinase 1 (Plasmodium falciparum (isolate 3D7)) (P62344 whole entry, looked up): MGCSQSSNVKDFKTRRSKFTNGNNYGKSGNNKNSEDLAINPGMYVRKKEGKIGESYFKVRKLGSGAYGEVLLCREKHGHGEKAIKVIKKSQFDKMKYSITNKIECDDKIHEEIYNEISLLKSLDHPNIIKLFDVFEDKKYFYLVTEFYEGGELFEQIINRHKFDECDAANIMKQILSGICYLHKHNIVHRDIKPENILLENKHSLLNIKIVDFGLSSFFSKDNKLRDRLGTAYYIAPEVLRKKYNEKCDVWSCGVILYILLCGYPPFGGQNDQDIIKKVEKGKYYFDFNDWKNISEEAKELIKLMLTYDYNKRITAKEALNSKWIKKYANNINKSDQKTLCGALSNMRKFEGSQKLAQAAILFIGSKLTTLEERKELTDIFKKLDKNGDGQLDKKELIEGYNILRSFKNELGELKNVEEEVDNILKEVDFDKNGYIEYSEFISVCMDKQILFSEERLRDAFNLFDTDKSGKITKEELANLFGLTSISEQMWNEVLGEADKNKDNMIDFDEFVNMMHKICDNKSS
Chain of Protein kinase 7 (PK7), Plasmodium falciparum 3D7 (PF3D7_0213400) (Q7YTF7 1-343): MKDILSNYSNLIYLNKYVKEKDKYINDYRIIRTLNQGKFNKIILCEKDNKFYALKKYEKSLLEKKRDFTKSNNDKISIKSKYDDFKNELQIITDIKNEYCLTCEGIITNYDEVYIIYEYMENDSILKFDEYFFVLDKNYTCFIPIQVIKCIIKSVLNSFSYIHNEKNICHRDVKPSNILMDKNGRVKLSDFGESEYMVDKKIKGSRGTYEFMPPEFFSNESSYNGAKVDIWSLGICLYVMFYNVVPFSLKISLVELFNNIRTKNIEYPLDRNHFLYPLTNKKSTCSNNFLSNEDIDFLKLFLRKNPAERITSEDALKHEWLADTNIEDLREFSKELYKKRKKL
Chain of Plasmodium falciparum protein kinase 6 (PK6, PF3D7_1337100) (Q8IDW1 1-305): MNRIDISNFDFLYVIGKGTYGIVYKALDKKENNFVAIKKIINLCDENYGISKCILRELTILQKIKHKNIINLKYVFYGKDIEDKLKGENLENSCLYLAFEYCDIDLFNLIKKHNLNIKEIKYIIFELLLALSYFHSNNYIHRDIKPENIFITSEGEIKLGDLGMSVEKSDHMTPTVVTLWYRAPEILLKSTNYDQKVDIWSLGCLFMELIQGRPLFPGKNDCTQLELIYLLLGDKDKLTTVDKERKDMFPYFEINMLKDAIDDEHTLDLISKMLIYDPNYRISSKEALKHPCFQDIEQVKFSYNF

Row | SMILES | growth inhibition [1] | inhibition [2] | inhibition [3] | growth inhibition [4] | outcome [5] | outcome [6] | outcome [7] | outcome [8]
1 | Cc1cc(C(=O)Nc2ccc3c(c2)CCN3C2CCN(Cc3ccc(O)cc3)C2)no1 (stereo not drawn) | 86% (active) | 3% | -1% | 95% (active) | inactive | inactive | inactive | inactive
2 | Cc1ccoc1C(=O)Nc1cccc(-c2cccc(-c3nc4c(C)cccc4[nH]3)c2)c1 | 79% (active) | 17% | -3% | 101% (active) | inactive | inactive | inactive | inactive
3 | Cc1ccc(C)c(Cn2ccc3nc(Cl)nc(Cl)c32)c1 | 68% (active) | -10% | -2% | 95% (active) | inactive | inactive | inactive | inactive
4 | Cc1nc2c(c(O)c1Cl)-c1ccc(Oc3cccc(C(F)(F)F)c3)cc1C2=O | 95% (active) | 25% | -6% | 94% (active) | inactive | inactive | inactive | inactive
5 | CC1CN(Cc2cccc(F)c2)CCN1c1ccc(NC(=O)c2ccc(F)cc2)cc1 (stereo not drawn) | 92% (active) | -2% | -2% | 96% (active) | inactive | inactive | inactive | inactive
6 | CC1(C)N=C(N)N=C(N)N1OCCCc1cc(Cl)c(Cl)cc1Cl | 96% (active) | 55% (active) | 2% | 95% (active) | inactive | inactive | inactive | inactive
7 | O=S(=O)(NCCN1CCCC1)c1ccc(-c2cccc(CNCc3ccc(F)cc3)c2)cc1 | 41% | 76% (active) | -2% | 100% (active) | inactive | inactive | inactive | inactive
8 | O=C(NCCN1CCN(S(=O)(=O)c2ccc(OC3CCNCC3)c(Br)c2)CC1)c1ccc(Cl)c(Cl)c1 | -3% | 1% | -3% | 89% (active) | inactive | inactive | inactive | inactive
9 | CC(C)C[C@@H](C(=O)Nc1ccc(Cc2ccc(NC(=O)[C@H](CC(C)C)N(C)C(=O)OC(C)(C)C)cc2)cc1)N(C)C(=O)OC(C)(C)C | 57% (active) | 17% | 2% | 92% (active) | inactive | inactive | inactive | inactive
10 | CC(=O)NCCNc1cc(N2CCc3ncnc(Nc4ccc(OCc5c(F)cccc5F)c(Cl)c4)c3C2)ncn1 | 100% (active) | 55% (active) | 4% | 100% (active) | inactive | inactive | inactive | inactive
11 | O=c1[nH]c2ccc3[nH]cccc3c2c1C=Nc1ccc(Cn2ccnc2)cc1 | 85% (active) | 33% | 1% | 101% (active) | inactive | inactive | inactive | inactive
12 | N#Cc1ccc2c(c1)CCN(CCC1CCC(NC(=O)/C=C/c3ccc4[nH]ccc4c3)CC1)CC2 (stereo not drawn) | 27% | 2% | 2% | 93% (active) | inactive | inactive | inactive | inactive
13 | N#Cc1cccc(-c2ccc(C(=O)Nc3ccc4c(c3)CCN(C3CCC3)CC4)cn2)c1 | 5% | 26% | -2% | 96% (active) | inactive | inactive | inactive | inactive
14 | O=C(Nc1ccc(Cl)cc1)c1cccc(S(=O)(=O)NC2CCN(CC3CCCCC3)C2)c1 (stereo not drawn) | 41% | 80% (active) | -2% | 90% (active) | inactive | inactive | inactive | inactive
15 | COc1cc(-c2nnc(SCC(=O)Nc3cc(C)on3)n2C)cc(OC)c1O | 2% | 2% | 5% | 89% (active) | inactive | inactive | inactive | inactive
16 | Cc1[nH]c(C)c(-c2ccc(OCCCc3ccccn3)cc2)c(=O)c1Br | 97% (active) | -8% | 5% | 98% (active) | inactive | inactive | inactive | inactive
17 | CS(=O)(=O)CCNCc1cccc(-c2cc3c(Nc4ccc(OCc5ccccc5)cc4)ncnc3cn2)c1 | 26% | 3% | 2% | 101% (active) | inactive | inactive | inactive | inactive
18 | CC(C)CCNc1nc2ccccc2nc1Nc1cccc(C(F)(F)F)c1 | 99% (active) | 12% | 1% | 98% (active) | inactive | inactive | inactive | inactive
19 | CC1(C)N=C(N)N=C(N)N1OCCCOc1cccc2ccccc12 | 86% (active) | 67% (active) | 4% | 95% (active) | inactive | inactive | inactive | inactive
20 | Cc1cc(CN2CC[C@H](NC(=O)c3ccc(Cl)c(Cl)c3)C2)ccc1OCCN1CCCC1 | 92% (active) | 56% (active) | 0% | 101% (active) | inactive | inactive | inactive | inactive
21 | O=C(/C=C/c1ccc(Cl)c(Cl)c1)NCCCCCN1CCC(NC(=O)c2ccc(F)c(F)c2)CC1 | 20% | 36% | -3% | 99% (active) | inactive | inactive | inactive | inactive

Row | SMILES | growth inhibition [1] | inhibition [2] | inhibition [3] | growth inhibition [4] | outcome [5] | outcome [6] | outcome [7] | outcome [8]
22 | COc1cc(-n2cnc3cc(-c4ccc([N+](=O)[O-])cc4)sc3c2=O)ccc1OCCN1CCCC1 | 79% (active) | 44% | -4% | 97% (active) | inactive | inactive | inactive | inactive
23 | COc1cc2c(cc1C(F)(F)F)N(C(=O)Nc1cc(F)cc(-c3cncnc3)c1)CC2 | 52% (active) | 15% | -5% | 97% (active) | inactive | inactive | inactive | inactive
24 | COc1ccc(CN(C)CC(O)COc2ccc(NC(=O)c3cccc4c(=O)c5cccc(OC)c5[nH]c34)cc2)cc1OC (stereo not drawn) | 65% (active) | 72% (active) | -3% | 93% (active) | inactive | inactive | inactive | inactive
25 | COc1ccc(NC(=O)[C@H](CC(C)C)Nc2cc(C)nc(NCCc3ccccc3)n2)cc1 | 74% (active) | 13% | -2% | 101% (active) | inactive | inactive | inactive | inactive
26 | CCN(CC)c1ccccc1CNC(=O)c1cc(Cl)c(N)cc1OC | 94% (active) | 6% | -1% | 97% (active) | inactive | inactive | inactive | inactive
27 | COc1cc2nc(N3CCN(c4cc(C)ccc4C)CC3)nc(N)c2cc1OC | 12% | 66% (active) | 5% | 98% (active) | inactive | inactive | inactive | inactive
28 | O=C(NC1CCC(N2CCC(c3nc4ccccc4s3)CC2)CC1)c1cc2ccccc2[nH]1 (stereo not drawn) | 37% | 23% | -1% | 94% (active) | inactive | inactive | inactive | inactive
29 | CCNc1cc(C(=O)N[C@@H](Cc2ccccc2)[C@H](O)CNC2CCSCC2)cc(N2CCCC2=O)c1 | 98% (active) | 0% | -1% | 99% (active) | inactive | inactive | inactive | inactive
30 | Cc1cc(C)c(C)c(OCCCON2C(N)=NC(N)=NC2(C)C)c1C | 95% (active) | 64% (active) | -4% | 94% (active) | inactive | inactive | inactive | inactive
31 | COc1cc(Nc2nccc(N3CCC(NC(=O)Nc4cc(C)ccc4C)C3)n2)cc(OC)c1OC (stereo not drawn) | 52% (active) | 13% | 4% | 91% (active) | inactive | inactive | inactive | inactive
32 | Fc1ccc2nc(-c3ccc(-c4ccc(CN5CCN(c6ccncc6)CC5)cc4)cc3)[nH]c2c1 | 101% (active) | 37% | 6% | 102% (active) | inactive | inactive | inactive | inactive
33 | COc1cccc(OC2CCN(C(=O)c3cc(C(C)(C)C)nn3Cc3ccccc3)CC2)c1 | 98% (active) | 3% | 3% | 102% (active) | inactive | inactive | inactive | inactive
34 | NC(Cc1ccc(Cl)cc1)=NCCN1CCCCCC1 | 94% (active) | -8% | -2% | 93% (active) | inactive | inactive | inactive | inactive
35 | Cc1cc(C(=O)Nc2ccc(-c3nc4ccccc4[nH]3)cc2)ccc1[N+](=O)[O-] | 47% | 55% (active) | 1% | 101% (active) | inactive | inactive | inactive | inactive
36 | CCCc1cc(NCC)nc(Nc2ccc(C)cc2)n1 | 16% | 22% | -1% | 95% (active) | inactive | inactive | inactive | inactive
37 | COc1ccccc1-c1cccc2c(NC(=O)Nc3ccc4nccc(N5CCN(C)CC5)c4c3)ccnc12 | 34% | 3% | 5% | 94% (active) | inactive | inactive | inactive | inactive
38 | O=C1SC(=Cc2ccc(O)c(O)c2)C(=O)N1c1ccccc1 | 17% | 12% | -5% | 91% (active) | inactive | inactive | inactive | inactive
39 | COc1ccc(Nc2nc(N)c3cc(OC)c(OC)cc3n2)cc1OC | 5% | -4% | -7% | 99% (active) | inactive | inactive | inactive | inactive
40 | C=CCn1cc(C2CCN(CCCCNC(=O)c3sc(-c4ccc(C(F)(F)F)cc4)nc3CO)CC2)c2cc(OC)ccc21 | 4% | 40% | 4% | 91% (active) | inactive | inactive | inactive | inactive
41 | COc1cccc(C2=CC(c3ccccc3)n3ncc(C(=O)Nc4ccc(Cl)cc4)c3N2)c1 (stereo not drawn) | 28% | 7% | -1% | 88% (active) | inactive | inactive | inactive | inactive
